From PubChem BioAssay AID2557 (NMMLSC, 2010)
In all, about 330,000 compounds went through this assay and about 650 (0.2%) were called active. For the sample, actives were picked, then their nearest neighbours and some compounds at random. Unmarked numbers belong to inactive results. Rule as the data show it: active = inhibition above about 50%; inactive = the rest.

Molecular target: Integrin alpha-4 (Homo sapiens) (UniProt P13612)
Assay: VLA-4 integrin binding inhibitors – MLPCN library, flow cytometry, VLA-4 expressing cells, VLA-4 allosteric modulator project, primary screen (AID 2557)
Settings: ligand binding flow cytometry, hits give high values, about 7 µM as worked out from the volumes in the protocol

Sequence of Integrin alpha-4 (Homo sapiens) (P13612 whole entry, looked up): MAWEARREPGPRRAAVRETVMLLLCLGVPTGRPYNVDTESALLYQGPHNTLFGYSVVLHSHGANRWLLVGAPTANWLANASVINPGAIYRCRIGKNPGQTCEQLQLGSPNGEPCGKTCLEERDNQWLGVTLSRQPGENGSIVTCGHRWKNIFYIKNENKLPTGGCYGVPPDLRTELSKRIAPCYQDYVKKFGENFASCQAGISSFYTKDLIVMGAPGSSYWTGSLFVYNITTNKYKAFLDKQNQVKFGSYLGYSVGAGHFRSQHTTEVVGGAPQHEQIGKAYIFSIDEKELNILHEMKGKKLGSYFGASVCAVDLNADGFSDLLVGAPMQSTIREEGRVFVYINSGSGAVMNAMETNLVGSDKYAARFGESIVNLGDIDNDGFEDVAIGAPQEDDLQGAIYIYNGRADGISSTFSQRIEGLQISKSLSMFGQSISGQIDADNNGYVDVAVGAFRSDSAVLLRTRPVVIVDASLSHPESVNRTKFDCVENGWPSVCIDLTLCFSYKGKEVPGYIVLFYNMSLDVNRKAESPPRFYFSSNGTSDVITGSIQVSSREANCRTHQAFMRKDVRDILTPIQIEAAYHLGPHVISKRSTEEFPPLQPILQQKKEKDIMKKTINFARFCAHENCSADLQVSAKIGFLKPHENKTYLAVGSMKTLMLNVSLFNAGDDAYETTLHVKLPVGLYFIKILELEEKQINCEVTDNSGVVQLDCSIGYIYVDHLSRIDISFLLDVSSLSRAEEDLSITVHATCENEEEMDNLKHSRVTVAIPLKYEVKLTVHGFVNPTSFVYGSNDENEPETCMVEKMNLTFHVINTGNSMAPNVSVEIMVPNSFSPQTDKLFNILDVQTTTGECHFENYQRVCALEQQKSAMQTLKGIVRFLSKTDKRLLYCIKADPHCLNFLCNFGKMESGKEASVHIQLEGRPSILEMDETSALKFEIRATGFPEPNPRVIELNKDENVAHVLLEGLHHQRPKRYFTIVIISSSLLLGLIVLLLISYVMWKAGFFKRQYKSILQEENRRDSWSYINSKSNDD

Compound	inhibition
CC(=O)N1CCOc2ccc(S(=O)(=O)N3CCC(C(=O)Nc4ccccc4F)CC3)cc21	47.6%
O=C(Nc1cccc(-c2cccc(Cl)c2)c1)C1CCN(C2CCC2)CC1	3.72%
O=S(=O)(O)c1nc2ccccc2n1Cc1ccc(Cl)cc1Cl	16.4%
O=C(CCS(=O)(=O)c1ccc(Br)cc1)NCCc1ccc(Cl)cc1	-4%
Cc1c(C=O)c2ccccn2c1C(=O)c1ccncc1	11.9%
Cc1cc(C)c(C#N)c(SCC(=O)NN2CC(=O)N(c3ccccc3F)CC2=O)n1	13.8%
Cc1ccc(N(C(=O)CNC(=O)c2ccco2)C(C(=O)NC2CCCC2)c2ccncc2)cc1 (stereo not given)	-11.3%
COc1cccc(N2CCN(C3CC(=O)N(c4ccc(Cl)cc4)C3=O)CC2)c1 (stereo not given)	94.7% (active)
Cc1c(C(=O)c2cccc([N+](=O)[O-])c2)c2ccccn2c1CCC#N	-34.5%
O=C(Nc1nc(-c2ccco2)c(-c2ccco2)s1)c1ccco1	-14.9%
Cc1cccc(NC(=O)NC2(C)CCS(=O)(=O)C2)c1 (stereo not given)	7.4%
CC(=O)NC12CC3CC(C1)CC(C(=O)N1CCN(C(=O)c4ccco4)CC1)(C3)C2	6.83%
Cc1sc2ncnc(Sc3nc4ccccc4s3)c2c1C	8.09%
O=C(NCCc1c[nH]c2ccccc12)c1cccc(Br)c1	2.59%
COc1ccc(C2C(C#N)=C(N)Oc3n[nH]c(C)c32)cc1CN1CCN(c2ccc(F)cc2)CC1 (stereo not given)	5.55%
N#CC1(NC(=O)COc2ccc3oc4ccccc4c3c2)CCCCC1	17.8%
CCn1c(C)nc2cc(C(=O)NNS(=O)(=O)c3ccc(C)cc3C)ccc21	1.05%
COc1ccccc1NC(=O)/C=C/C(N)=O	17.5%
Cc1cc(C)nc(/N=C2\NC(=O)CC(C(=O)O)N2c2ccc(Cl)cc2Cl)n1 (stereo not given)	-2.34%
Cc1cc(OCCN2CCCC2)cc(C(C)C)c1	-8.43%

Compound	inhibition
O=C(NCc1ccc2c(c1)OCO2)C12CC3CC(CC(C3)C1)C2	0.46%
CCOC(=O)c1ccc(N2C(=O)CC(N3CC(C)OC(C)C3)C2=O)cc1 (stereo not given)	108% (active)
COc1ccc(Nc2cc(Sc3ccc(OC)cc3)ncn2)cc1	4.33%
COC(=O)c1ccc(CN(c2ccccc2OC)S(=O)(=O)c2cccs2)o1	12.4%
O=C(COc1ccccc1F)NNC(=O)c1ccc(N2CCCCC2)c([N+](=O)[O-])c1	19.2%
CCc1c(O)nc(SCC(=O)Nc2ccccc2)n(C(C)CC)c1=O (stereo not given)	9.62%
COc1ccc(NC(=O)NC2CC3CCCC(C2)N3Cc2ccccc2)cc1 (stereo not given)	6.26%
Cc1ccc(S(=O)(=O)N2CCN(C(=O)COC(=O)CNC(=O)c3ccc(C(C)(C)C)cc3)CC2)c(C)c1	-0.38%
CCOC(=O)c1ccc(NC(=O)c2ccc(NC(=O)C3CCCO3)cc2)cc1 (stereo not given)	6.76%
CN(C(=O)COC(=O)Cn1cnc2c1c(=O)n(C)c(=O)n2C)C1(C#N)CCCCC1	0%
CCCCOc1ccc(N(CC(=O)NC(C)C)C(=O)CCC(=O)Nc2ccccn2)cc1	23.1%
Cc1ccc(CN2CCN(Cc3ccc4ncccc4c3)CC2CCO)cc1 (stereo not given)	7.01%
COCCOC(=O)C1=C(C)Nc2nc(C)nn2C1c1ccccc1 (stereo not given)	76% (active)
COC(=O)[C@@]12CCCN1[C@H](c1ccc(-c3ccc(F)cc3)c(OC)c1)[C@H]1C(=O)N(C)C(=O)[C@H]12	21.7%
O=C(CN1CCSCC1)N/N=C/c1ccc(F)cc1	-0.98%
Cc1cc(C(=O)OCC(=O)NCc2ccco2)c(C)n1-c1ccccc1	64.6% (active)
Cc1cc(C)cc(NC(=O)COC(=O)c2cc(C)oc2C)c1	3.64%
Cc1ccccc1C(=O)Nc1cccc(-c2nnc(SCC(=O)O)n2C)c1	5.4%
COc1cccc(NC(=O)N2C3CCCC2CC(NC(C)=O)C3)c1 (stereo not given)	9.9%
COc1ccc(OCC(=O)NNC(=O)C2CCC2)cc1	13.2%

Compound	inhibition
Cn1c(=O)c2c(nc(N/N=C/c3cccs3)n2Cc2ccc(Br)cc2)n(C)c1=O	7.63%
CC[C@@H]1CCCCc2ccccc2[C@@H](C(=O)C[C@H](O)CC(C)=O)OC1=O	-25.7%
O=C(COC(=O)c1ccccc1O)NCc1ccco1	-3.83%
O=C(NC(=S)Nc1ccccc1C(=O)O)c1ccc(-c2ccc(Br)cc2)o1	-8.29%
Cc1cc(C(=O)Nc2c(C)nn(Cc3ccccc3)c2C)on1	34.7%
COc1ccccc1CNC(=O)Cn1cc2c(n1)CCCC2	-20.9%
COCCOC(=O)C1=C(C)NC(=O)NC1c1ccc(Cl)cc1 (stereo not given)	0.04%
COc1ccc2c3c1O[C@H]1C[C@@H](O)C=C[C@@]31CCN(C)C2	13.3%
COC(=O)N/N=C/c1ccc(-c2ccc(Cl)c(Cl)c2)o1	12.9%
CSc1nc(-c2ccco2)nn1C(=O)CCc1ccccc1	54% (active)
COc1ccc(C(=O)Oc2ccc(-c3nnco3)cc2)cc1S(=O)(=O)N1CCOCC1	-1.94%
C=C(C)CNC(=S)/N=c1\scc(C)n1CC	5.83%
CCOC(=O)Nc1ccc(NC(=O)OCC)cc1	10.4%
Cc1cc(C(=O)OCC(=O)Nc2ccc(F)c(F)c2)c(C)o1	49.7% (active)
CNC1(c2nnnn2-c2c(C)cccc2C)CCOC(C)(C)C1 (stereo not given)	-0.18%
O=C(C1CCCO1)N1CCN(C(=S)NC2CC2)CC1 (stereo not given)	8.17%
CCOC(=O)c1sc(C)c2c1NC(C)(c1cccc3ccccc13)NC2=O (stereo not given)	-0.92%
Cc1nn(Cc2ccc(F)cc2)c(C)c1NC(=O)c1cccnc1Cl	12.2%
Cc1cnc(NC(=O)C2CCCC2)s1	92.5% (active)
O=C(O)c1ccc(-n2cccc2)cc1O	7.46%
